The text below walks through data of PubChem BioAssay (NCATS).

Results filed as inconclusive are left out. The source made the active and inactive calls. Calls come from the whole dose curve; as a rule, active = well fitted cell-killing curve with a large enough effect; inconclusive = small, poorly fitted or top-dose-only effect; inactive = flat fitted curve, though single readings scatter.
% is set by controls: 0 for no effect and ±100 for the full control effect.

The test can be described thus: qHTS of pediatric cancer cell lines to identify multiple opportunities for drug repurposing: Primary screen for control Hh wild type fibroblast cells (AID 1347106).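 Note: a drop in luminescence marks cytotoxicity and a rise apparent proliferation; nearly all actives have a fitted effect of over 55% in size.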 As to conditions: Hh wild-type fibroblast viability, CellTiter-Glo luminescence, 48 h; series mostly up to 46 µM. The text has this: Drug repurposing or repositioning has been offered as a strategy for drug development in oncology programs. This approach has special potential for childhood cancers and other rare or orphan diseases, where the expected return on new drug development has been a disincentive to pharmaceuticals.
In this project we exploit the poly-pharmacology of drugs to discover new indications via phenotypic screening of a panel of 19 well-characterized cell lines derived from solid tumors seen in children and adolescents. The goal is to identify approved drugs with previously unrecognized anticancer properties that has the potential to reveal new mechanisms and biological processes involved in carcinogenesis or drug resistance. We employed a titration-based paradigm (quantitative high-throughput screening or qHTS), where all compounds were tested at multiple concentrations for their effect on cell viability. Concentration-response curves (CRCs) were derived directly from the primary screen, and both potency and efficacy values were used to identify compounds with robust bioactivity profiles. We screened the NIH Chemical Genomics Center (NCGC) Pharmaceutical Collection (NPC) and Mechanism Interrogation Plate (MIPE) small molecule collections of approved and investigational compounds against these cell lines; and measured metabolically active cells after 48 hours of compound treatment as a proxy for cell viability.
Assay Submitter: Nathalia J. Martinez, National Center for Advancing Translational Sciences, National Institutes of Health, Rockville, MD, USA; email: natalia.martinez@nih.gov
[1] Shen, M et al. Quantitative high-throughput phenotypic screening of pediatric cancer cell lines identifies multiple opportunities for drug repurposing. Oncotarget 2017 Dec 19;9(4):4758-4772. PMID 29435139.
The cells were obtained from University of North Carolina (UNC), Pediatric Preclinical Testing Program (PPT), and Coriell Institute (CI).
qHTS cell viability assay:
Cells were assayed in growth media at a density of 500-1,000 cells/well. Five microliters of cells were dispensed into 1,536-well, white, solid-bottom, TC-treated plates (Greiner Bio One) using a multidrop dispenser and incubated at 37 degrees C, 5% CO2, under a humidified atmosphere for 5 hours. Twenty-three nanoliters of compounds and controls (neutral control DMSO or positive control bortezomib at final concentration of 2.3 µM) were subsequently transferred by Kalypsys pintool. For primary screens, the MIPE collection was tested at 11-point dilutions (final concentrations range from 0.78 nM to 46 µM) and the NPC collection at 8-point dilutions (final concentrations range from 0.59 nM to 46 µM). Compounds tested in follow-up screens were assayed at 11-point dilutions. Cells were incubated for 48 hours, followed by addition of 3 µL of CellTiter-Glo (Promega). After a 15 min incubation at room temperature, samples were analyzed for luminescence intensity using a ViewLux High-throughput CCD imager equipped with clear filters.
For orientation: Quantitative high-throughput screening tests each substance at several concentrations.
For the molecule `CC(C)(C)c1ccc(C(=O)CCCN2CCC(OC(c3ccccc3)c3ccccc3)CC2)cc1`, the result was inactive.

Take `NC1=NCC2c3ccccc3Cc3ccccc3N12` (stereo not given): the molecule was classed as inactive.

For the molecule `Fc1ccc(C(c2ccc(F)cc2)N2CCN(C/C=C/c3ccccc3)CC2)cc1`, the result was inactive.

In the case of `CCN(Cc1ccncc1)C(=O)C(CO)c1ccccc1` (stereo not given), the molecule was called inactive.

On to `CC[N+](C)(C)c1cccc(O)c1`, for which the outcome was inactive.

As to `CC(=O)Oc1cc(C(C)C)c(OCCN(C)C)cc1C`, the molecule was called inactive.

As for `C#CCN(C)CCCOc1ccc(Cl)cc1Cl`, the result was inactive.

With `C[C@]12C=CC(=O)C=C1CC[C@H]1[C@@H]3C[C@@H](O)[C@](O)(C(=O)CO)[C@@]3(C)C[C@H](O)[C@@]12F`, the molecule was classed as inactive.

Turning to `C[C@@H](O)[C@H]1C(=O)N2C(C(=O)O)=C(SCCN=CN)C[C@H]12`, the outcome was inactive.

With `CCC(=O)c1ccc2c(c1)N(CCCN(C)C)c1ccccc1S2`, the molecule was called inactive.

Take `CCCC(C(=O)OCCN(CC)CC)(c1ccccc1)c1ccccc1`: the call was inactive.

Consider `CCCNC(C)C(=O)Nc1ccccc1C` (stereo not given), for which the call was inactive.

For `CCN1CCC[C@H]1CNC(=O)c1c(O)c(Cl)cc(Cl)c1OC`, the molecule was called inactive.

Turning to `CN=C(NC#N)NCCSCc1nc[nH]c1C`, the molecule was classed as inactive.

Turning to `Nc1nc(N)c2nc(-c3ccccc3)c(N)nc2n1`, the call was inactive.

For `Brc1c(NC2=NCCN2)ccc2nccnc12`, the molecule was called inactive.

`CCN(CC)CCNC(=O)c1ccc(NC(C)=O)cc1`: the outcome was inactive.

As for `O=C(CCNNC(=O)c1ccncc1)NCc1ccccc1`, the molecule was called inactive.

Consider `CCN(CC)CCOCCOC(=O)C1(c2ccccc2)CCCC1`, for which the call was inactive.

On to `CN(C)CC/C=C1\c2ccccc2COc2ccccc21`, for which the outcome was inactive.

`OC(CCN1CCCCC1)(c1ccccc1)C1CCCCC1` (stereo not given): the molecule was called inactive.

On to `CN1C(=O)CC[C@H]1c1cccnc1`, for which the molecule was called inactive.

Take `COc1ccc(CCN(C)CCCC(C#N)(c2cc(OC)c(OC)c(OC)c2)C(C)C)cc1OC` (stereo not given): the call was inactive.

Turning to `CCCN1C[C@H](CSC)C[C@@H]2c3cccc4[nH]cc(c34)C[C@H]21`, the result was inactive.

Turning to `CCCCOCCOCCOCc1cc2c(cc1CCC)OCO2`, the molecule was called inactive.

Take `CC(=O)OCC1=C(C(=O)O)N2C(=O)[C@@H](NC(=O)Cc3cccs3)[C@H]2SC1`: the molecule was called inactive.

On to `COc1cc(Cc2cnc(N)nc2N)cc(OC)c1OC`, for which the outcome was inactive.

Turning to `Cc1ccc(Cl)c(Nc2ccccc2C(=O)O)c1Cl`, the outcome was inactive.

For `CCn1nc(C(=O)O)c(=O)c2cc3c(cc21)OCO3`, the outcome was inactive.

On to `Cc1ccc(S(=O)(=O)NC(=O)NN2CCCCCC2)cc1`, for which the molecule was called inactive.

Take `Cc1scc2c1N(C(=O)CN1CCN(C)CC1)c1ccccc1NC2=O`: the result was inactive.

Take `CCOC(=O)C1=C(C)NC(C)=C(C(=O)OC)C1c1cccc([N+](=O)[O-])c1` (stereo not given): the call was inactive.

As to `C[N+](C)(C)CCCCCCCCCC[N+](C)(C)C`, the result was inactive.

With `NCCCNCCSP(=O)(O)O`, the activity change, negative = cytotoxic was 2.73% [at 9.22 µM] (inactive).

In the case of `CN/C(=C\[N+](=O)[O-])NCCSCc1ccc(CN(C)C)o1`, the molecule was called inactive.

On to `Cc1cc(C)c(/C=C2\C(=O)Nc3ccccc32)[nH]1`, for which the molecule was classed as inactive.

For `COC(=O)[C@H]1[C@H]2C[C@@H]3c4[nH]c5cc(OC)ccc5c4CCN3C[C@H]2C[C@@H](OC(=O)c2cc(OC)c(OC)c(OC)c2)[C@@H]1OC`, the molecule was classed as inactive.

Regarding `C[N+](C)(C)CCOC(=O)CCC(=O)OCC[N+](C)(C)C`, the molecule was called inactive.

`CCCOc1ccccc1-c1nc2n[nH]nc2c(=O)[nH]1`: the molecule was classed as inactive.

`CCCCNC(=O)NS(=O)(=O)c1ccc(C)cc1`: the molecule was called inactive.
